Screening results from PubChem BioAssay.
PGC1a acetyl inh = lowers PGC1a acetylation signal in U2OS cells. AlphaScreen anti-acetyl-lysine; with virally co-expressed GCN5 acetyltransferase. inhibition, % at 15.6 µM. 0.17% of 350,000 active;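 active means every replicate shows inhibition of at least 40%; inconclusive means mean inhibition at least 40% but some replicate below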;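 further: 0% = neutral control wells and 100% = positive control wells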
MLL AF4-AF9 inh = MLL-AF4/AF9 protein interaction inhibition; AlphaScreen, biotin-AF4 peptide binding to FLAG-AF9; inhibition, % at 10 µM; 0.47% of 350,000 active;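 active means every replicate reaching a set inhibition limit, whatever the replicate mean, cut at about 25% in these data; inconclusive means mean inhibition reaches that limit but some replicates miss it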;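 further: 0% = plate neutral control median and 100% = total signal loss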
HIV Env fusion = HIV envelope-mediated fusion inhibition; HeLa-JRFL Env/CEM21 cell fusion, luciferase; inhibition, % at 12.3 µM; 1.1% of 360,000 active; AID 651610;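 active means mean replicate inhibition score of at least 50 and every replicate individually at or above 50; inconclusive means only one of the two criteria met; inactive means mean below 50 and not all replicates reaching 50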;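 further: 0% = plate neutral controls and 100% = maraviroc near 300 nM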
GSIS activator = GLuc luminescence reporter in INS-1E cells, primary screen for activators of glucose-dependent secretion of insulin. INS-1E GLuc reporter insulin secretion, 2-3 h. 0.61% of 370,000 active. activation, % at 16.6 µM;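 active means lowest replicate activation of at least 40%, so every replicate reaches that level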;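 further: 0% = median of neutral control wells and 100% = median of IBMX positive control wells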
NSD2 inh = inhibitors of human histone methyltransferase NSD2; inhibition, % at 12.5 µM; O96028; 0.54% of 310,000 active; NSD2 peptide methylation, AlphaScreen, 120 min; in the data active means inhibition above about 50%
* = called active by the depositor; ? = inconclusive; · = no result shown; + = active, no number; [ ] = remark or other dose. Shown are actives, neighbours in structure and some others; about 2.1% of the full set was active somewhere.

SMILES | PGC1a acetyl inh | MLL AF4-AF9 inh | HIV Env fusion | GSIS activator | NSD2 inh
CC(C)NC(=O)Nc1ccc2c(c1)C(=O)N([C@@H](C)CO)C[C@H](C)[C@H](CN(C)C(=O)c1ccncc1)OCCCC[C@H](C)O2 | 0 | -1 | 4[16.7 µM] | 5 | ·
CC1Cc2[nH]c(=S)[nH]c(=O)c2C(C(C)C)O1 (stereo not given) | · | -1 | -21 | -4 | ·
Cc1c(NC(NC(=O)CC(C)C)C(Cl)(Cl)Cl)c(=O)n(-c2ccccc2)n1C (stereo not given) | · | -2 | -8 | -10 | -2
COc1ccc(CN(C)C[C@H]2OCCCC[C@H](C)Oc3ccc(NC(=O)CCCN(C)C)cc3C(=O)N([C@H](C)CO)C[C@@H]2C)cc1 | 12 | 0 | -11[16.7 µM] | 21 | ·
COc1c(CC=C(C)C)c(O)cc2oc(=O)c3c4ccc(O)cc4oc3c12 | -24 | · | · | · | ·
CCN(C(=O)COC(=O)c1ccccc1Cc1ccccc1)C1CCS(=O)(=O)C1 (stereo not given) | · | -1 | -3 | 1 | 2
CCOC(=O)CC1(O)CSc2nc(N)cc(=O)n21 (stereo not given) | · | -5 | -13 | 4 | 20
CC1(C)CCN2CCC(C)(C)c3c(O)ccc1c32 | · | 26* | 45 | -56 | 5
COc1ccc(CCNC(=O)CCc2nc3ccccc3[nH]2)cc1OC | -8 | -1 | 3 | 90* | -3
COC(=O)C[C@@H]1C=C[C@H](NC(=O)Cc2ccccn2)[C@@H](CO)O1 | · | -2 | 10 | 64* | ·
CC1=NOC(=O)/C1=C/c1ccc(-c2ccc(Cl)cc2)o1 | 0 | · | · | · | 12
CCN(CC)c1ccc(/C=N/NC(=O)c2nnn(-c3nonc3N)c2C(C)C)c(O)c1 | · | -9 | 62* | 3 | -3
CN(C)C(=O)C[C@@H]1C[C@@H]2c3cc(NS(=O)(=O)c4ccc(F)cc4)ccc3O[C@@H]2[C@@H](CO)O1 | 0 | · | 70*[16.7 µM] | -4 | ·
CC[C@@]12C(=O)N(c3cccc(F)c3)C(=O)N1[C@H](c1ccc(OC)cc1)[C@@H]1C(=O)N(C(C)(C)C)C(=O)[C@@H]12 | · | 2 | -25 | 4 | ·
CC(C)Oc1ccc(C(=O)CCN2CCOCC2)cc1 | · | 3 | 9 | 51* | -3
COc1ccc(/C(=C/c2ccc(OC(F)F)c(OC)c2)C(=O)O)cc1OC | · | · | -8 | 75* | -1
CC12CC3CC(C)(C1)CC(Nc1nc(N4CCOCC4)nc4ccccc14)(C3)C2 | · | -15 | 24 | -9 | -15
COC(=O)[C@H](Cc1ccc(O)cc1)NC(=O)Cn1cnc(C(=O)Nc2ccc(C)c(C)c2)n1 | 7 | -3 | · | 13 | ·
Nc1ncn([C@H]2C[C@H](O)[C@@H](CO)O2)c(=O)n1 | 8 | -4 | 69* | · | ·
COc1cc2c(cc1OC)C(c1ccc(-c3ccc(Cl)cc3Cl)o1)=NCC2 | 14 | · | 98* | · | 1
C[C@H]1CCCCO[C@@H](CN(C)C(=O)c2ccncc2)[C@@H](C)CN([C@@H](C)CO)C(=O)c2cc(NC(=O)CCC(F)(F)F)ccc2O1 | 2 | · | -15[16.7 µM] | -11 | ·
O=C(CNC(=O)c1ccc(Cl)cc1)OCCN1C(=O)c2ccccc2C1=O | 6 | 1 | · | 7 | -4
COC(=O)c1ccc(/C=C(/NC(=O)c2ccccc2)C(=O)N2CCOCC2)cc1 | -4 | 3 | 4 | 20 | -3
CN1CCN(C(=S)c2cn(Cc3cccc(F)c3)c3ccccc23)CC1 | · | 11 | 0 | -26 | 15
C/C(=N\NC(=O)c1ccc(NS(=O)(=O)c2cccs2)cc1)c1ccc2c(c1)OCO2 | 0 | 0 | -12 | -3 | 0
SMILES | PGC1a acetyl inh | MLL AF4-AF9 inh | HIV Env fusion | GSIS activator | NSD2 inh
CCN(CC)CCn1c(=N)n(CC(O)COc2ccccc2)c2ccccc21 (stereo not given) | 39 | 0 | 14 | 51* | 2
CNC(=O)CSc1nc(-c2ccccc2)c(-c2ccccc2)[nH]1 | 22 | · | -33 | · | -1
CCC(CC)C(=O)N1CC(=O)Nc2ccc(C)cc2C1c1ccccc1 (stereo not given) | 2 | 1 | 30 | -7 | -1
O=C(O)CSc1ncnc2sc3c(c12)CCC3 | 9 | · | 36 | · | 2
O=C(C[C@H]1CC[C@H]2[C@@H](COC[C@@H](O)CN2CCc2ccccc2)O1)NCc1ccc(F)cc1 | 1 | 0 | · | -11 | ·
O=C(c1ccc(Cl)c(Cl)c1)N1CCC(=O)N([C@H](COCc2ccccc2)Cc2ccccc2)CC1 | · | -2 | 64* | -25 | ·
Cc1c(Cc2ccccc2)sc(NC(=O)C(C)(C)C)c1C(N)=O | · | 2 | 3 | 46* | -3
Cn1cc(CN2CCCC(CNC(=O)c3ccc4c(c3)OCO4)C2)c2ccccc21 (stereo not given) | 10 | 4 | 56* | 0 | -1
C[C@@H]1CCCCO[C@@H](CN(C)CC2CCCCC2)[C@H](C)CN([C@@H](C)CO)C(=O)c2cc(NC(=O)c3ccccc3)ccc2O1 | -14 | 10 | ? | -4 | ·
C[C@@H]1CCCCO[C@H](CN(C)Cc2ccc3c(c2)OCO3)[C@@H](C)CN([C@H](C)CO)C(=O)c2cc(NC(=O)Nc3ccc4c(c3)OCO4)ccc2O1 | 5 | 4 | 19[16.7 µM] | -19 | ·
O=[N+]([O-])c1ccc(-c2cc(-c3ccc(Cl)cc3)n[nH]2)cc1 | -12 | · | · | 71* | 1
Cc1cccc(C)c1Nc1ncnc(N)c1[N+](=O)[O-] | -1 | 5 | -10 | 7 | 0
O=C(N1CCN(S(=O)(=O)c2ccc(Cl)cc2)CC1)n1ccnc1 | -1 | 0 | · | -9 | -1
Cc1noc(/C=C/N(C)C)c1S(=O)(=O)N1CCCC(C(=O)NC2CCCCC2)C1 (stereo not given) | -13 | -9 | · | · | ·
COc1cccc(C2CC(=O)NC(SC)=C2C#N)c1 (stereo not given) | -5 | 25* | -12 | · | ·
O=C(Nc1ccncc1)C1COc2ccccc2O1 (stereo not given) | -14 | · | · | · | -3
CCNC(=S)N/N=C/c1ccc(OCCOc2ccccc2C)cc1 | 24 | · | -379 | 137* | -4
CCCCCCCCCCOC(=O)Cn1c(COc2ccccc2C)[n+](C)c2ccccc21 | · | · | · | 139* | ·
CC[C@@H]1CC2=C(C(=O)OC(C)(C)O2)[C@H](c2ccc(F)cc2)O1 | -5 | -2 | 7 | 45* | ·
COc1cc(C(=O)N/N=C/c2cc([N+](=O)[O-])cs2)cc(OC)c1OC | · | · | · | -4 | -4
COc1ccc2c3c([nH]c2c1)[C@H](CO)N(C(=O)CC1CC1)CC31CCN(Cc2cncnc2)CC1 | 7 | 0 | · | 4 | ·
CC(C)CC(NS(=O)(=O)c1ccc2c(c1)oc(=O)n2C)C(=O)NC1CCCc2ccccc21 (stereo not given) | -2 | 0 | 58* | -1 | ·
Fc1cccc(CN2C[C@@H]3N[C@H](C2)[C@@H]3c2ccc(-c3cccc(F)c3)cc2)c1 | 99* | 11 | · | + | ·
CCC(C)N(C(=O)CSc1nncn1C)C1CCS(=O)(=O)C1 (stereo not given) | 6 | -2 | -21 | 102* | -2
Cc1ccc(Nc2nc(NCC3CCCO3)nc(N)c2[N+](=O)[O-])cc1 (stereo not given) | · | · | -48 | 81* | -1
O=C(C[C@H]1CC[C@H]2[C@@H](COC[C@H](O)CN2C(=O)C2CC2)O1)NCc1ccccc1Cl | -2 | 1 | 8[16.7 µM] | 10 | ·
